# Source: ChEMBL document CHEMBL1961873, “Compounds: GSK PKIS; Assays: Nanosyn kinase panel” (2012)
# Experiments:
# [1] = target: Glycogen synthase kinase-3 beta (Homo sapiens) (UniProt P49841); conditions: at 1 µM;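 also: reported values are mean percent inhibition of GSK3B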
# [2] = target: Homeodomain-interacting protein kinase 1 (Homo sapiens) (UniProt Q86Z02); conditions: at 0.1 µM
# [3] = target: Homeodomain-interacting protein kinase 1 (Homo sapiens) (UniProt Q86Z02); conditions: at 1 µM
# [4] = target: T1, Homeodomain-interacting protein kinase 4 (Homo sapiens) (UniProt Q8NE63); conditions: at 0.1 µM
# T1 sequence (whole entry): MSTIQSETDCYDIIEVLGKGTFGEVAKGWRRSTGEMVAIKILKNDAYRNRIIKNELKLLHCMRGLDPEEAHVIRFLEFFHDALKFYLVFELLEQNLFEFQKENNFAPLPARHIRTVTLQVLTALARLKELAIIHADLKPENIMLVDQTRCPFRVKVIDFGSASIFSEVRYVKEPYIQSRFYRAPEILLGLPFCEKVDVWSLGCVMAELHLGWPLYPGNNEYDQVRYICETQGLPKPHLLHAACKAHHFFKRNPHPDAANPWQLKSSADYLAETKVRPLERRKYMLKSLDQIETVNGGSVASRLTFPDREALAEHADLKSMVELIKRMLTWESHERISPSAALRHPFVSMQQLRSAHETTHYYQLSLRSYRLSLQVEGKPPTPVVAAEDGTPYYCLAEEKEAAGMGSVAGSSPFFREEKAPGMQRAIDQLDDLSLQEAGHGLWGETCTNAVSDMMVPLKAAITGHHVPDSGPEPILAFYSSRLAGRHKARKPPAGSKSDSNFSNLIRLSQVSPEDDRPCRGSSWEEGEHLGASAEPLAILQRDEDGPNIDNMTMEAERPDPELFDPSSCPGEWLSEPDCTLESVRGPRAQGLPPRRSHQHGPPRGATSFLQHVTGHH
# [5] = target: T1, Homeodomain-interacting protein kinase 4 (Homo sapiens); conditions: at 1 µM
# [6] = target: Mitogen-activated protein kinase 9 (Homo sapiens) (UniProt P45984); conditions: at 0.1 µM
# Sequence of Mitogen-activated protein kinase 9 (Homo sapiens) (P45984 whole entry, looked up): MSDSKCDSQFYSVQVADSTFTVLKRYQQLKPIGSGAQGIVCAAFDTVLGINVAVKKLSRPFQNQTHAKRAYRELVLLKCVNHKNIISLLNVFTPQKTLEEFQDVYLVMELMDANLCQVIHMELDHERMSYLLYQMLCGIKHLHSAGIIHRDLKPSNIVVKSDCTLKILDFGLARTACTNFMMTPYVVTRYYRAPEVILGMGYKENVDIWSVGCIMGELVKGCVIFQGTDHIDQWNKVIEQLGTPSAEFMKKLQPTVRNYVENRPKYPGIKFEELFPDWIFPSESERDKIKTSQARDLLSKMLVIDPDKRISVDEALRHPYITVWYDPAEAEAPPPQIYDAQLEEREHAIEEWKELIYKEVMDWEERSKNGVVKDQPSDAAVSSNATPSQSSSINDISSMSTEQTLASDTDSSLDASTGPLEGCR
# [7] = target: Mitogen-activated protein kinase 9 (Homo sapiens) (UniProt P45984); conditions: at 1 µM
# [8] = target: Mitogen-activated protein kinase 1 (Homo sapiens) (UniProt P28482); conditions: at 0.1 µM
# Sequence of Mitogen-activated protein kinase 1 (Homo sapiens) (P28482 whole entry): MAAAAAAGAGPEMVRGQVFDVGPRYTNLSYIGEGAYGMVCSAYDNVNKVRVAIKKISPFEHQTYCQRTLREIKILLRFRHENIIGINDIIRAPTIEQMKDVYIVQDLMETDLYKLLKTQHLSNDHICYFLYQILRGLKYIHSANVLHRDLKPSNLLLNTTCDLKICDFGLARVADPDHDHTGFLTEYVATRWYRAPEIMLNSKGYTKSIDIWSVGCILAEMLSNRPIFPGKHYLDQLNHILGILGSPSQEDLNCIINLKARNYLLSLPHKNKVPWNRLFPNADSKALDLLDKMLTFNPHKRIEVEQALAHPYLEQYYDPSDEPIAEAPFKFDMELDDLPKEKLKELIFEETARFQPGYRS
# [9] = target: Mitogen-activated protein kinase 1 (Homo sapiens) (UniProt P28482); conditions: at 1 µM
# [10] = target: Mitogen-activated protein kinase 3 (Homo sapiens) (UniProt P27361); conditions: at 0.1 µM
# Sequence of Mitogen-activated protein kinase 3 (Homo sapiens) (P27361 whole entry): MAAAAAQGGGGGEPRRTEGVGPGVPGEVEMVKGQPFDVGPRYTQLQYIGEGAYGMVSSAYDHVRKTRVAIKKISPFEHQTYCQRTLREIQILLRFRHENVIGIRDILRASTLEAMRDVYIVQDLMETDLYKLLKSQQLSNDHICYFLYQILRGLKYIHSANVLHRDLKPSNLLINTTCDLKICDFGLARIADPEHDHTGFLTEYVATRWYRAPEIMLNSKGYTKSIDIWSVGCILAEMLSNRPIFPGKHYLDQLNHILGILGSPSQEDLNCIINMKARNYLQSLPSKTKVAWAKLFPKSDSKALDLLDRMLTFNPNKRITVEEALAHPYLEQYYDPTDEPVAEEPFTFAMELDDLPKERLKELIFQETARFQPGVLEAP
# [11] = target: Mitogen-activated protein kinase 3 (Homo sapiens) (UniProt P27361); conditions: at 1 µM
# [12] = target: SRSF protein kinase 3 (Homo sapiens) (UniProt Q9UPE1); conditions: at 0.1 µM
# Sequence of SRSF protein kinase 3 (Homo sapiens) (Q9UPE1 whole entry): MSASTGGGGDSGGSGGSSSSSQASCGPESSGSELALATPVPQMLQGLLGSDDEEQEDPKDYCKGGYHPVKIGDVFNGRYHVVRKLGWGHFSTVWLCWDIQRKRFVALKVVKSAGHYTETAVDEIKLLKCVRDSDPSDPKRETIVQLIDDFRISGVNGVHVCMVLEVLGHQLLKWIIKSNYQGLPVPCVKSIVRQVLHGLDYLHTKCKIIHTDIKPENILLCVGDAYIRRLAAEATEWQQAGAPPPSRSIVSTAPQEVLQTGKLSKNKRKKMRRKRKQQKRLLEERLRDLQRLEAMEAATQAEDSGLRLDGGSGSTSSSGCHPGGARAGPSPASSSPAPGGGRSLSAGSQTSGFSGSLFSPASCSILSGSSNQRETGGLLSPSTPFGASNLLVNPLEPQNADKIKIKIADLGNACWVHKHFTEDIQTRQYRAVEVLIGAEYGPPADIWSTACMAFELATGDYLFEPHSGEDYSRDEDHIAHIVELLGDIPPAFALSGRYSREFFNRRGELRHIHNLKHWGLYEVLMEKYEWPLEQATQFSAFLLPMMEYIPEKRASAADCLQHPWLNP
# [13] = target: SRSF protein kinase 3 (Homo sapiens) (UniProt Q9UPE1); conditions: at 1 µM
# [14] = target: Mitogen-activated protein kinase 14 (Homo sapiens) (UniProt Q16539); conditions: at 0.1 µM
# Sequence of Mitogen-activated protein kinase 14 (Homo sapiens) (Q16539 whole entry): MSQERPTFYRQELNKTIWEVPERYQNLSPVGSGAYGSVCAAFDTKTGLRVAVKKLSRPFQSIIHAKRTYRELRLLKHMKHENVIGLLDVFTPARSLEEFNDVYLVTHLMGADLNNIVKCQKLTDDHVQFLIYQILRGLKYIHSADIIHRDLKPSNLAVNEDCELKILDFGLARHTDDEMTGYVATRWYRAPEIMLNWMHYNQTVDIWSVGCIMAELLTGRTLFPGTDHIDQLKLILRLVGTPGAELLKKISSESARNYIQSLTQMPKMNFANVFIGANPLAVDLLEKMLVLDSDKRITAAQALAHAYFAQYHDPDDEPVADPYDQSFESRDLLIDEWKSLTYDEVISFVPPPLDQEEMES
# [15] = target: Mitogen-activated protein kinase 14 (Homo sapiens) (UniProt Q16539); conditions: at 1 µM
# [16] = target: Mitogen-activated protein kinase 11 (Homo sapiens) (UniProt Q15759); conditions: at 0.1 µM
# Sequence of Mitogen-activated protein kinase 11 (Homo sapiens) (Q15759 whole entry): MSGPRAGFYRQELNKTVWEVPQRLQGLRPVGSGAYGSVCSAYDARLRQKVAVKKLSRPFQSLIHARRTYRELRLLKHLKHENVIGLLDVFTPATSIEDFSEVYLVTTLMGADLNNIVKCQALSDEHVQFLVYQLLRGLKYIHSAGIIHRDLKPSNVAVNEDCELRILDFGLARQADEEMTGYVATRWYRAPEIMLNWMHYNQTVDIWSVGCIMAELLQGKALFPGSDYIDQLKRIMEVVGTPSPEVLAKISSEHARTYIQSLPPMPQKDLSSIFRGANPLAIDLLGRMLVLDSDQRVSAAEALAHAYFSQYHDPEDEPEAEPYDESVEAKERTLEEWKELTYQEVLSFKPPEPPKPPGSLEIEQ
# [17] = target: Mitogen-activated protein kinase 11 (Homo sapiens) (UniProt Q15759); conditions: at 1 µM
# [18] = target: T2, Mitogen-activated protein kinase 13 (Homo sapiens) (UniProt O15264); conditions: at 0.1 µM
# T2 sequence (whole entry): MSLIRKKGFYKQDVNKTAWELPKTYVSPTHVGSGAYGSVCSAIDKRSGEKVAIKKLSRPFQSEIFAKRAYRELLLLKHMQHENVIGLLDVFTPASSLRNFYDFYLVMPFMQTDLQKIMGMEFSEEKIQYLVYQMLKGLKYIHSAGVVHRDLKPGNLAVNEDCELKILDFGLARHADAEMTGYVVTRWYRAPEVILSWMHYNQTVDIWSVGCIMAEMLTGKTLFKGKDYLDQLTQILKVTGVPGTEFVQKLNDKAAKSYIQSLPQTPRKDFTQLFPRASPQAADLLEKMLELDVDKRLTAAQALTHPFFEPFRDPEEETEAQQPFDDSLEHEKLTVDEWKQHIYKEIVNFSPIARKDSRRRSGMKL
# [19] = target: T2, Mitogen-activated protein kinase 13 (Homo sapiens); conditions: at 1 µM
# [20] = target: T3, Mitogen-activated protein kinase 12 (Homo sapiens) (UniProt P53778); conditions: at 0.1 µM
# T3 sequence (whole entry): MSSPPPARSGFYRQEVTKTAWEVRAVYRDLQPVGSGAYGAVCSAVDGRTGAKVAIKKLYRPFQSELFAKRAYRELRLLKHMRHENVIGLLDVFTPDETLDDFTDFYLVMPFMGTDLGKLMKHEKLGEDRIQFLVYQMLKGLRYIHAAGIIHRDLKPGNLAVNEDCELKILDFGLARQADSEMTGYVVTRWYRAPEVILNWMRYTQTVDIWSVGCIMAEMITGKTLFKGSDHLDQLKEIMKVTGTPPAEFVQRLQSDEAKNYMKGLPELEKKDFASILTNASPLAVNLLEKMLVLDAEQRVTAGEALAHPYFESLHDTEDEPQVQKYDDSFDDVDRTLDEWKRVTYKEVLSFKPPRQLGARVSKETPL
# Sequence of Glycogen synthase kinase-3 beta (Homo sapiens) (P49841 whole entry, looked up): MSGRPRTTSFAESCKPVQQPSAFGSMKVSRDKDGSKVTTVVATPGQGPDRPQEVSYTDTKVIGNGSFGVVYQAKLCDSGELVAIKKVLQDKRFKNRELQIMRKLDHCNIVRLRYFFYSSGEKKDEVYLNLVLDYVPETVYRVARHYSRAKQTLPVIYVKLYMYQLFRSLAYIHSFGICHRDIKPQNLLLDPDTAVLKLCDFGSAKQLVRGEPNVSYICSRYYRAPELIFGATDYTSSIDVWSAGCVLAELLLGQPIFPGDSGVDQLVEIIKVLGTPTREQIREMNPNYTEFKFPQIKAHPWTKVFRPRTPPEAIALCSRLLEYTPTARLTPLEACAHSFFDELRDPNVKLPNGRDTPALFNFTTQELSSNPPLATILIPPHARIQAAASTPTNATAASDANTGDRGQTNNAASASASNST
# Sequence of Homeodomain-interacting protein kinase 1 (Homo sapiens) (Q86Z02 whole entry, looked up): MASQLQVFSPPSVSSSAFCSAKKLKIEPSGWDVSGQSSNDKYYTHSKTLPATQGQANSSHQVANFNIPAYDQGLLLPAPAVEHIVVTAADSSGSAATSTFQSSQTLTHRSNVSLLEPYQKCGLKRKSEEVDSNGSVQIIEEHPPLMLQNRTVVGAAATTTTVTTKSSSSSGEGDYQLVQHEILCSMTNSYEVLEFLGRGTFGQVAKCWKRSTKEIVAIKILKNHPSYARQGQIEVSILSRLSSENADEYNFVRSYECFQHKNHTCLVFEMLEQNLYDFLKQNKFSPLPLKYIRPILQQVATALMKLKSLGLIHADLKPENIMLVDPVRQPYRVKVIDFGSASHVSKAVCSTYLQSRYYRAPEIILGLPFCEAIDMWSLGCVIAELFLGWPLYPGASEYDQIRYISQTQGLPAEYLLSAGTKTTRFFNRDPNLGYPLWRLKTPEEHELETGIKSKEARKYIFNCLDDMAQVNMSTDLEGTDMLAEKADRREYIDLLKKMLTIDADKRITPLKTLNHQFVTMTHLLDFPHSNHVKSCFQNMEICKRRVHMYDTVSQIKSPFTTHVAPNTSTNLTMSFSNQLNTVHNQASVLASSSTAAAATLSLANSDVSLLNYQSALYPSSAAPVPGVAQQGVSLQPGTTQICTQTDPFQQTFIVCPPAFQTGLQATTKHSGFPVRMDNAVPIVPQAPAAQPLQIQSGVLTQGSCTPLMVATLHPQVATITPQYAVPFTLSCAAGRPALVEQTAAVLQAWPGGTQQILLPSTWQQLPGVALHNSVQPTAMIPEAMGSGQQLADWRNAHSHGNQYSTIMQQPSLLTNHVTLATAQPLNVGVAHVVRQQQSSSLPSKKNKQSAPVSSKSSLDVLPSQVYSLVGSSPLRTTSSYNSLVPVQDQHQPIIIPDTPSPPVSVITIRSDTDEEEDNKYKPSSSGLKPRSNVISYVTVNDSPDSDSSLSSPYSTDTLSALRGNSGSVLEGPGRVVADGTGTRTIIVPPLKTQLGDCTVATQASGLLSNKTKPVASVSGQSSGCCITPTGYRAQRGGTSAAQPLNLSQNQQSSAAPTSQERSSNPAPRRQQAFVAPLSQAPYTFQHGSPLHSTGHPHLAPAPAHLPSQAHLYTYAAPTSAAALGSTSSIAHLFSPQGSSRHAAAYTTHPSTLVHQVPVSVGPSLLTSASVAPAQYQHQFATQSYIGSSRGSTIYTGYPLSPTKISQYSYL
Structure (SMILES),inhibition [1] [%],inhibition [2] [%],inhibition [3] [%],inhibition [4] [%],inhibition [5] [%],inhibition [6] [%],inhibition [7] [%],inhibition [8] [%],inhibition [9] [%],inhibition [10] [%],inhibition [11] [%],inhibition [12] [%],inhibition [13] [%],inhibition [14] [%],inhibition [15] [%],inhibition [16] [%],inhibition [17] [%],inhibition [18] [%],inhibition [19] [%],inhibition [20] [%]
NC(=O)c1sc(-n2cnc3cc(C(F)(F)F)ccc32)cc1OCc1ccccc1Br,2.38,-3.51,0.77,-0.26,2.95,0.9,1.72,0.51,2.13,3.5,0.48,-3.47,0.48,1.34,4.04,4.23,4.66,0.44,-0.68,1.27
Cc1cc(-c2ccco2)cc(C)c1/C=C/c1cncc(-c2nn[nH]n2)c1,0.28,-3.37,-0.75,-0.32,-0.04,1.02,0.6,1.32,2.18,3.63,1.84,-1.41,-1.53,1.46,1.43,3.14,3.31,0.77,-1.04,0.9
CCn1c(-c2nonc2N)nc2c(C#CCN)ncc(OCCCN)c21,14.4,3.64,2.54,1.45,2.86,-2.82,-3.07,-2.43,-4.85,-3.01,-0.18,-0.3,3.44,2.31,-5.03,-2.25,0.63,2.51,-4.32,-2.6
CCn1c(-c2nonc2N)nc2c(C#CC(C)(C)O)ncc(OCC3CCNCC3)c21,55.4,0.15,19.7,1.95,11.1,2.04,2.67,5.25,4.1,5.07,6.52,-0.11,3.41,-0.04,5.69,3.7,4.04,1.99,2.26,1.19
Nc1nonc1-c1nc2cnccc2n1C1CCCCC1,90,-0.6,16.1,0.63,10.3,-0.52,-0.67,-1.37,1.38,-0.87,2.55,-1.48,-1.01,-0.43,-3.77,-1.77,0.28,-3.11,1.87,-0.65
COc1cc2c(cc1Nc1nc(Nc3ccsc3C(N)=O)c3cc[nH]c3n1)N(C(=O)CN(C)C)CCC2,2.63,-2.33,5.85,2.25,5.44,3.02,8.04,,,2.93,1.75,-1.49,-0.38,,,2.67,6.9,1.18,0.18,2.28
COc1cccc(-n2ncc3c(N/N=C/c4ccncc4)ncnc32)c1,89.2,26.6,69.8,19.6,61.3,0.79,11.2,5.32,7.16,4.96,7.65,-0.94,1.8,9.43,16.4,4.02,10.8,7.88,43.3,5.45
NS(=O)(=O)c1ccc(N/C=C2\C(=O)Nc3ccc4ncsc4c32)cc1,65.1,3.83,34.7,1.88,11.8,5.59,20.2,8.37,31.1,5.66,15.3,-1.67,0.72,18.6,23.4,4.61,15,4.52,4.84,2.86
CCn1c(-c2nonc2N)nc2c(C#CC(C)(C)O)ncc(OC[C@@H]3CCCN3)c21,46.9,-6.24,6.03,0.03,0.31,-0.05,0.92,1.59,1.3,1.69,2.32,-2.22,-4.41,0.34,0.75,1.96,1.41,0.68,-1.56,0.36
COc1cccc(COc2cc(-n3cnc4ccccc43)sc2C(N)=O)c1,2.12,-6.56,1.66,-0.59,2.84,2.36,-2.62,1.13,1.97,2.69,3,-1.99,-1.01,1.67,8.88,1.92,4.36,-0.06,-2.46,-0.12
NS(=O)(=O)c1ccc(-c2ccc3c(NC(=O)C4CC4)n[nH]c3c2)cc1,7.66,2.52,7.94,3.34,4.2,3.73,4.23,2.15,3,1.44,1.36,0.31,-1.45,7.62,5.94,2.34,-1.13,3.91,5.02,0.67
COc1cc(C=NNc2ncnc3c2cnn3Cc2ccccc2)ccc1O,17.7,-2.83,1.68,-0.49,2.59,-0.98,-0.48,2.37,-6.99,-2.79,-1.19,-1.86,-0.84,-2.19,-2.5,-3.2,-2.27,-0.79,-6.14,-2.53
CCn1c(-c2nonc2N)nc2c(C#CC(C)(C)O)nc(O[C@@H](CN)c3ccccc3)cc21,84.6,10.4,55.3,3.23,36.3,2.01,1.01,-1.73,5.15,0.9,0.99,-2,-2.07,1.44,1.33,-1.84,2.96,1.2,0.11,1.29
Fc1ccc(-c2ncn(C3CCNCC3)c2-c2ccnc(Oc3ccccc3)n2)cc1,-1.88,-7.18,-6.2,0.38,2.3,,,2.78,6.09,2.44,3.04,-3.7,-2.18,,,,,,,
